TDP1 cell CPT – qHTS for Inhibitors of human tyrosyl-DNA phosphodiesterase 1 (TDP1): qHTS in cells in presence of CPT; chicken DT40 Tdp1-/-;hTDP1 cells + 20 nM CPT, ATP luminescence, 48 h; AID 686979, 2013; 420,000 tested, 12% active; Potency, µM (series often up to 46.2 µM), inactives show at the top dose activity change, negative = growth inhibition, actives largely listed as inhibitors; further: potency means the concentration at half of the fitted maximal effect; nearly all actives have a fitted effect of over 55% in size
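Chicken DT40 Tdp1-/- cells stably complemented with human TDP1 were seeded at 400 cells/well in medium containing 20 nM camptothecin, exposed to pin-transferred compounds, and grown at 37 °C for at least 48 hr. Viability was read as ATP luminescence.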
HT1080NT lethal – qHTS for induction of synthetic lethality in tumor cells producing 2HG: qHTS for the HT-1080-NT fibrosarcoma cell line | HT-1080-NT fibrosarcoma viability, CellTiter-Glo ATP luminescence, 48 h | Potency, µM (top dose mostly 46.1 µM), for inactives: at the top dose activity, negative = less viability, hits mostly cytotoxic | 360,000 tested, 1.6% active;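 further: NT is the 2HG producing partner of a matched IDH1 knockdown line; potency means the concentration at half of the fitted maximal effect; 0% = DMSO-treated cells and -100% = media-only wells without cells; nearly all actives have a fitted effect of over 55% in size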
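Compounds were tested in concentration-response format on HT-1080-NT cells for 48 hours at 37 degrees C. Cell viability came from CellTiter-Glo luminescence; curves were classified by r2, response magnitude and activity.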
TDP1 cell noCPT – qHTS for Inhibitors of human tyrosyl-DNA phosphodiesterase 1 (TDP1): qHTS in cells in absence of CPT; DT40 Tdp1-/- hTDP1 cells, no CPT, ATP luminescence, 48 h; AID 686978, 2013; 420,000 tested, 15% active; Potency, µM (highest dose often 46.2 µM), for the others: top-dose activity change, negative = growth inhibition, most hits filed as inhibitors; further: potency means the concentration at half of the fitted maximal effect; nearly all actives have a fitted effect of over 55% in size
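Camptothecin absent (DMSO only). Human TDP1-complemented DT40 knockout cells, 400 cells/well, 37 °C for minimum 48 hr; ATP measured via CellTiter-Glo, 30 min dark incubation, luminescence.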
HT1080 IDH1KD tx – qHTS for induction of synthetic lethality in tumor cells producing 2HG: qHTS for the HT-1080-IDH1KD cell line; AID 686971, 2013; Potency, µM (titrated, usually from 46.1 µM), for the others: top-dose activity, negative = toxicity, usual class: cytotoxic; 360,000 tested, 2% active; HT-1080 IDH1 knockdown viability, ATP luminescence, 48 h;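 further: potency means the concentration at half of the fitted maximal effect; 0% = DMSO wells and -100% = cell-free medium wells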
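% activity derives from luminescence (CellTiter-Glo), normalised to DMSO and no-cell wells. HT-1080-IDH1KD cells, 750/well, had 48 h compound exposure at 37 °C.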
IL1B secr inh – qHTS for Inhibitors of Inflammasome Signaling: IL-1-beta AlphaLISA Primary Screen; THP-1 LPS/ATP IL-1B secretion, AlphaLISA, 16 h; active compounds read low; 360,000 tested, 4.7% active; AID 743279, 2014; activity change, % at 57.5 µM; in the data active means activity change below about -50%; inconclusive means mostly about -30% to -49%
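Secreted IL-1B measured by AlphaLISA bead assay after 16 h compound exposure of THP-1 cells; compounds (final up to 57.5 uM) added 1 h before LPS (250 ng/mL) and ATP (1.25 mM) stimulation; lower signal means less secretion.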
Active calls of the source: *; ? = inconclusive; nt = not tested or not shown. The list is not random: actives were taken first. Their share in the collection is about 19%. Unless noted, the call rests on the fitted dose curve; in most records, active means well fitted curve in the direction sought with a large enough effect; inconclusive means small, poorly fitted or top-dose-only effect, or another doubt; inactive means no such curve, though single readings can be large; an effect the other way counts as inactive or inconclusive. Unless noted, on the % scale 0 is the no-effect control and ±100 the full control effect.

SMILES	TDP1 cell CPT	HT1080NT lethal	TDP1 cell noCPT	HT1080 IDH1KD tx	IL1B secr inh
Nc1cc(=O)nc(SCC(=O)Nc2cccc3ccccc23)n1CCc1ccccc1	-4%	0%	-3%	-7%	-6
CC(=O)Nc1ccc(NC(=O)c2ccc(-c3c(C)noc3C)c3ccoc23)cc1	21µM*	-1%	?	-25%	-5
CCc1ccc(NC(=O)C(=O)NCCN2CCN(Cc3ccc([N+](=O)[O-])cc3)CC2)cc1	10µM*	-2%	9.2µM*	1%	18
CCCN1C(=O)C2(C(C(=O)c3ccc(C)o3)=C(O)C(=O)N2CCCOC)c2ccccc21 (centres undefined)	0%	3%	-6%	15%	25
Cc1ccc(S(=O)(=O)N2CC3(O)CN(C(=O)OC(C)C)N(C(=O)OC(C)C)CC3(OC(=O)NCC3CCCCC3)C2)cc1 (centres undefined)	16µM*	?	?	?	?
CCn1cc(C(=O)NCc2ccccc2Cl)c(=O)c2cc(S(=O)(=O)N3CCOCC3)ccc21	-20%	nt	-23%	nt	nt
COc1ccc(Nc2cc(C)nc3ccc(OC)cc23)cc1	-4%	?	?	?	-101*
CN(C)S(=O)(=O)c1ccc(NC(=O)COC(=O)C2COc3ccccc3O2)cc1 (centres undefined)	12%	-3%	-9%	1%	-5
CC(C)C(N)c1csc(Nc2ccccn2)n1 (centres undefined)	8%	-2%	-19%	-2%	-11
Cc1nn(-c2ccccc2)c(N)c1C1(O)C(=O)N(C)c2ccccc21 (centres undefined)	23µM*	-4%	?	-1%	10
CCCCOc1cccc(-c2cc(C(=O)NNC(=S)NCC)c3ccccc3n2)c1	?	?	?	?	3
CCN1CCN(C2=C(NS(=O)(=O)c3ccc(Br)cc3)C(=O)c3ccccc3C2=O)CC1	21µM*	-5%	23µM*	-14%	29
O=C(NCCOCCn1c(=O)oc2ccccc21)Nc1ccc(F)cc1	16µM*	nt	?	nt	nt
Cc1ccc(C(=O)C(C)OC(=O)C2CCN(c3ccc(C(F)(F)F)cn3)CC2)cc1C (centres undefined)	?	0%	?	-3%	15
COc1cc2[nH]cc(C(=O)NCc3cccs3)c(=O)c2cc1OC	-10%	20µM*	-16%	?	-9
COc1ccc(OCC(=O)Nc2ccc(O)c(-c3nc4ccccc4s3)c2)cc1	0.82µM*	nt	?	nt	nt
C=CCC[C@@H](Cc1ccc(F)cc1)C(=O)OC[C@@H](Cc1ccccc1)NC(=O)[C@H](CC=C)CC(=O)NCCO	9.2µM*	0%	13µM*	-1%	-25
O=C(N/N=C/c1c[nH]c2ccccc12)c1ccc2c(c1)OCCO2	?	?	16µM*	21µM*	nt
Nc1ccc2cccc(O)c2c1	?	-19%	13µM*	-7%	20
COc1ccc(-c2[nH]c3ccccc3c2SCCNC(=O)c2ccc(S(=O)(=O)N(C)C)cc2)cc1	3.3µM*	nt	2.6µM*	nt	nt
Cc1ccc2c(CNCc3ccc(C)o3)c(C(=O)O)n(Cc3ccc(F)cc3)c2c1	?	nt	16µM*	nt	nt
Cc1ccc(Cn2cc(CN3CC(N4CCN(C5CCN(C)CC5)CC4)CS3(=O)=O)nn2)cc1 (centres undefined)	-1%	9%	-3%	9%	24
CN(C)c1nc(C=C(C#N)C#N)c(Cl)n1-c1ccc(F)cc1	4.1µM*	7.3µM*	5.2µM*	4.6µM*	-97*
CCc1nc(C)cn1S(=O)(=O)c1ccc2c(c1)OCCO2	-2%	19%	?	8%	11
Cc1nc(NCCc2cnc[nH]2)c2oc3ccccc3c2n1	-29%	0%	0%	-6%	0
SMILES	TDP1 cell CPT	HT1080NT lethal	TDP1 cell noCPT	HT1080 IDH1KD tx	IL1B secr inh
O=C1NC[C@@H](Cc2ccc(O)cc2)N(CCc2cc(C(F)(F)F)cc(C(F)(F)F)c2)C1=O	?	10%	-19%	-1%	-10
CC(=O)c1cccc(N=c2scc(-c3ccc(S(=O)(=O)N4CCOCC4)cc3)n2CCO)c1	6.5µM*	-14%	2.6µM*	-15%	17
CCOC(=O)C1=C(C)NC(C)=C(C(=O)OCC)C1c1sccc1C	?	-10%	?	-23%	23
O=S(=O)(NCCCCCNS(=O)(=O)c1ccc(F)cc1)c1ccc(F)cc1	11µM*	-22%	13µM*	-18%	10
COc1cccc(NC(=O)c2nnn(Cc3cccc(C(F)(F)F)c3)c2N)c1	?	nt	-12%	nt	nt
Cc1cccc(-c2c3c(=O)n(C)c(=O)n(C)c3cn2C(C)C)c1	16µM*	-19%	21µM*	-24%	-2
O=C(ONC1=NCCCCC1)c1ccc(Cl)cc1	21µM*	16µM*	15µM*	23µM*	-17
CCNc1nc(SC(C)C(=O)Nc2ccccc2)nc(N(C)C)n1 (centres undefined)	?	-24%	?	-6%	-16
O=S(=O)(Nc1nc2n(n1)C(c1ccc(F)cc1)C=C(c1ccc(Cl)cc1)N2)c1ccccc1 (centres undefined)	-25%	nt	-18%	nt	nt
O=C(C[n+]1ccc2ccccc2c1)c1ccc(NC(=O)c2ccccc2)cc1	5.8µM*	-13%	7.3µM*	-17%	?
CC(=O)Nc1cccc(-c2ccnc3c2CC(C)(C(=O)Nc2ccc(Cl)c(C(F)(F)F)c2)O3)c1 (centres undefined)	10µM*	?	13µM*	23µM*	-67*
CC(=O)c1ccc(OCCCC(=O)Nc2nnc(C3CC3)s2)cc1	1%	1%	-1%	18%	23
O=C(CSc1ccccc1)Nc1ccc(Cl)c(S(=O)(=O)N2CCOCC2)c1	-2%	-20%	-26%	-15%	-23
O=C(N/N=C/c1cc(Br)ccc1O)C(c1ccncc1)N1CCOCC1 (centres undefined)	4.1µM*	-18%	8.2µM*	?	90
O=C(Nc1ccon1)c1nc[nH]c1C(=O)N1CCN(c2ccccc2)CC1	15%	11%	6%	15%	-6
CCCCn1cc(S(=O)(=O)c2ccc(C)cc2)c(=O)c2cc(F)c(N3CCCCC3)cc21	18µM*	nt	13µM*	nt	nt
Cc1ccc(C(=O)n2nc(C)c(S(=O)(=O)N3CCOCC3)c2C)cc1	-17%	nt	?	nt	nt
O=C(CCc1nnc(C2(c3ccc(Cl)cc3)CCC2)o1)NCCCn1cccn1	10%	0%	6%	0%	25

Bioassay records from PubChem BioAssay.
